{
  "source": "ChEMBL document CHEMBL3988442",
  "about": "“University of Dundee, Small-Polar-MMV Screening Library” (2021)",
  "note": "Screen size: about 48,000 compounds; about 13,000 (27%) showed an effect of 50% or more. This is one part of the list.",
  "data": [
    {"tested_on": "Wolbachia pipientis", "experiment": "Anti-Wolbachia Cell-Based Screen", "assay_type": "functional", "design": "scale not given: in the data most compounds retested in dose-response had high values", "conditions": "5 µM", "units": {"Percent Effect": "%"}, "values": [
      {"smiles": "O=C(O)C(F)(F)F.O=C(O)C(F)(F)F.O=C([C@H]1CN(Cc2nccs2)C[C@H]2OCC[C@@H]12)N1CCCCO1", "Percent Effect": -13.3},
      {"smiles": "CCc1nc(NCCCOC)c2c(n1)c(C)nn2C", "Percent Effect": 12.69},
      {"smiles": "O=C(c1ccc[nH]1)N1CCCC1c1nc(-c2ccccc2)n[nH]1", "note": "(stereo not given)", "Percent Effect": 3.184},
      {"smiles": "CCOCCN1CCN(Cc2coc(-c3cccc(F)c3)n2)CC1", "Percent Effect": 74.94},
      {"smiles": "Cc1noc([C@H]2C[C@H]3OCC[C@H]3N(S(C)(=O)=O)C2)n1", "Percent Effect": 101.7},
      {"smiles": "CN(Cc1cc(Br)cn1C)C(=O)Cc1cccc(O)c1", "Percent Effect": -22.7},
      {"smiles": "Cc1noc(C2(NC(=O)c3cccnc3O)CCCCC2)n1", "Percent Effect": 14.46},
      {"smiles": "CCc1nc(NS(=O)(=O)c2cc(C)cc(F)c2)no1", "Percent Effect": -9.734},
      {"smiles": "Clc1cncc(NCc2cccc(OCCN3CCOCC3)c2)n1", "Percent Effect": 2.735},
      {"smiles": "N#Cc1ccc(SCCOCCO)c(F)c1", "Percent Effect": -11.88},
      {"smiles": "CC(C)c1nncn1CCNC(=O)c1ccc(Cl)cc1O", "Percent Effect": 126.8},
      {"smiles": "Cn1cc(C(=O)NC[C@H]2OC[C@@H]3CCN(C4CCOCC4)C[C@@H]32)cn1.O=C(O)C(F)(F)F", "Percent Effect": -10.96},
      {"smiles": "Cc1ccc(C(=O)N2CCOC(c3ncc(CN(C)C)[nH]3)C2)cc1F", "note": "(stereo not given)", "Percent Effect": 86.38},
      {"smiles": "COCCNc1cc(C2CCCNC2)ccn1.Cl", "note": "(stereo not given)", "Percent Effect": 131.3},
      {"smiles": "COCCN(CCOC)C(=O)NC1CCCCC1", "Percent Effect": -2.793},
      {"smiles": "CCN1CCN(CCC(=O)NC2CC(c3cccc(Cl)c3)C2)CC1", "note": "(stereo not given)", "Percent Effect": -7.949},
      {"smiles": "Cc1cccc(-c2nc(CN3CCCCC3Cn3cncn3)no2)c1", "note": "(stereo not given)", "Percent Effect": -2.041},
      {"smiles": "COCC1CC2(CCN(C(=O)c3cnc4ccccc4c3)CC2)CO1.O=C(O)C(F)(F)F", "note": "(stereo not given)", "Percent Effect": 5.909},
      {"smiles": "Cc1cc(CN(C)C(=O)C2CCC(=O)N(CC3CCCCC3)C2)n[nH]1", "note": "(stereo not given)", "Percent Effect": 15.57},
      {"smiles": "O=C1N[C@@H]2CCN(C(=O)C3CC3)[C@@H]2C(=O)N1c1ccccc1", "Percent Effect": -5.528},
      {"smiles": "Cc1cc(C2CCC2)nc(N(C)Cc2cc(-c3ccccn3)no2)n1", "Percent Effect": 38.25},
      {"smiles": "O=C(NCc1ccc(CN2CCCC2)cc1)NC1(CO)CCCC1", "Percent Effect": -3.44},
      {"smiles": "O=C(c1cnc(C2CC2)nc1)N1CCCC(c2nccs2)C1", "note": "(stereo not given)", "Percent Effect": 70.5},
      {"smiles": "CCc1nccn1-c1cccc(C2CCCN2S(=O)(=O)N(C)C)n1", "note": "(stereo not given)", "Percent Effect": 103.4},
      {"smiles": "CCc1nnc(S(=O)(=O)Cc2cc(Cl)c3c(c2)OCO3)n1C", "Percent Effect": -5.495},
      {"smiles": "CC(C)c1nn(C)c(N(C)C)c1CNCc1ccnn1C", "Percent Effect": 10.31},
      {"smiles": "N#Cc1cnc(NCCCN2C(=O)COc3ccccc32)c(Cl)c1", "Percent Effect": 9.033},
      {"smiles": "O=C1NC(C(=O)NCc2cccnc2Oc2ccc(F)cc2F)CO1", "note": "(stereo not given)", "Percent Effect": 106.1},
      {"smiles": "CCC(NC(=O)Cn1ccc(=O)n(C)c1=O)c1ccc(OC)cc1", "note": "(stereo not given)", "Percent Effect": 1.056},
      {"smiles": "Cc1occc1C(=O)N1CCCC2(CCN(c3ccccc3)C2=O)C1", "note": "(stereo not given)", "Percent Effect": 4.886},
      {"smiles": "CN1CCN(Cc2nnc(C3CCN(CC4CC4)CC3)n2C)CC1", "Percent Effect": -21.66},
      {"smiles": "Cc1ncsc1-c1cc(C(=O)NCCO)ccn1", "Percent Effect": 109.9},
      {"smiles": "CNC(=O)Cc1ccccc1NC(=O)C1CCCC1", "Percent Effect": 5.338},
      {"smiles": "CC(NC(=O)Cc1cc2c(cc1Cl)OCCO2)c1ccncn1", "note": "(stereo not given)", "Percent Effect": -8.722},
      {"smiles": "CCCn1cnnc1CNC1CSCCSC1", "Percent Effect": 10.77},
      {"smiles": "O=C(O)C(F)(F)F.O=C(O)C(F)(F)F.c1cncc(-c2ncnc3c2CCN(Cc2cccs2)CC3)c1", "Percent Effect": 89.28},
      {"smiles": "CN(C)CC1(O)CCN(S(=O)(=O)c2ccc(F)c(F)c2)C1", "note": "(stereo not given)", "Percent Effect": -14.25},
      {"smiles": "COC(=O)C(NC(=O)c1cc(F)cc(F)c1)c1cccnc1", "note": "(stereo not given)", "Percent Effect": 7.008},
      {"smiles": "Cc1noc(C)c1CN(C)C(=O)CCOc1ccc(Cl)cc1", "Percent Effect": 13.27},
      {"smiles": "O=C1NC2(Cc3ccccc31)CN(CC1CCOCC1)C2", "Percent Effect": 125.6},
      {"smiles": "CCC(CC#N)n1ccc(C(F)(F)F)n1", "note": "(stereo not given)", "Percent Effect": 100.1},
      {"smiles": "CCN(C)CC1CCN(C(=O)Nc2ccc(-c3cc[nH]n3)cc2)C1", "note": "(stereo not given)", "Percent Effect": 2.001},
      {"smiles": "Cc1ccc(C(=O)N2CCc3c(CNS(C)(=O)=O)cncc3C2)o1.Cl", "Percent Effect": -12.96},
      {"smiles": "Cc1nn(C)c(Cl)c1C1CCCN1C(=O)c1ccc2c(c1)COC2", "note": "(stereo not given)", "Percent Effect": 103.2},
      {"smiles": "CC(C)(C)C(=O)N1CC(=O)N(Cc2ccco2)CC(O)C1", "note": "(stereo not given)", "Percent Effect": 96.28},
      {"smiles": "CS(=O)(=O)NC1CCN(C(=O)CCC2CCCO2)CC1", "note": "(stereo not given)", "Percent Effect": 10.42},
      {"smiles": "Cc1csc(NC(=O)C2(C)CCCO2)n1", "note": "(stereo not given)", "Percent Effect": -5.614},
      {"smiles": "O=C(O)C(F)(F)F.O=C(O)C(F)(F)F.c1cncc(COCc2nnc3n2CCN(CC2CC2)C3)c1", "Percent Effect": -1.478},
      {"smiles": "CCN(CC)c1ccc(C(=O)N2C[C@@H]3CC[C@H](C2)N(CCOC)C3)cc1", "Percent Effect": 14.63},
      {"smiles": "COC(=O)NCC(=O)N1CCCn2nc(CN3CC[C@H](F)C3)cc2C1", "Percent Effect": -5.697},
      {"smiles": "CCS(=O)(=O)N1CCc2ncnc(C)c2CC1", "Percent Effect": -1.649},
      {"smiles": "O=C1NC2(CCN(C(=O)Cc3ccsc3)CC2)CC1c1ccncc1", "note": "(stereo not given)", "Percent Effect": -1.55},
      {"smiles": "O=C(CCn1ccc(=O)[nH]c1=O)N1CCC(Oc2ccccn2)CC1", "Percent Effect": 4.456},
      {"smiles": "COc1ccccc1C(C)N1CCN(S(=O)(=O)N(C)C)CC1", "note": "(stereo not given)", "Percent Effect": -4.471},
      {"smiles": "Cc1[nH]ccc1C(=O)N[C@H]1CN(CCO)C[C@@H]1C1CC1", "Percent Effect": -10.03},
      {"smiles": "OCCCN1CCc2[nH]nc(C(c3ccccc3)c3ccccc3)c2C1", "Percent Effect": -10.74},
      {"smiles": "COc1ccc(OC)c(C(O)CN2CCN(c3cccc(C)c3)CC2)c1", "note": "(stereo not given)", "Percent Effect": 116.6},
      {"smiles": "N#Cc1cc(S(N)(=O)=O)ccc1NC1CCc2c(F)cccc21", "note": "(stereo not given)", "Percent Effect": -10.31},
      {"smiles": "CCc1ccccc1NC(=O)N1CCn2cnc(COC)c2C1", "Percent Effect": 1.009},
      {"smiles": "Cc1noc([C@@H]2CC[C@@H]3[C@@H](CCN3c3nnc(C)s3)O2)n1.O=C(O)C(F)(F)F", "Percent Effect": 108.3}
    ]}
  ]
}
